Data published in PubChem BioAssay (Tox21).
Several values for one entry are separate records, joined by “and”; a condition that tells them apart may be missing. Equal entries are not always repeated. Results filed as inconclusive are left out. Where a call stands in place of a potency, no number is given. The source holds several records for some structures; these can differ, active in one and inactive in another. Activity calls are given as the source filed them. Unless noted, the call rests on the fitted dose curve; in most records, active means well fitted curve in the direction sought with a large enough effect in the repeat runs; inconclusive means weak or mixed curves; inactive means no such curve, though single readings can be large; an effect the other way counts as inactive or inconclusive.

Experiments:
[1] = A CellTox Green Cytotoxicity Assay to monitor cytotoxicity in HepG2 cells - 0 hour (AID 1224882); further: nearly all actives have a fitted effect of over 35% in size; further: potency means the concentration at half of the fitted maximal effect
In short: (§1)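 First, HepG2 cells (600/well) mixed with reagent were plated; second, after 5 h at 37 C they received compounds via pintool; third, fluorescence was measured at 0 h through 40 h at 8 h intervals.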

[2] = A CellTox Green Cytotoxicity Assay to monitor cytotoxicity in HepG2 cells - 32 hour (AID 1224883); further: nearly all actives have a fitted effect of over 50% in size; further: potency means the concentration at half of the fitted maximal effect
In short: as §1

[3] = A CellTox Green Cytotoxicity Assay to monitor cytotoxicity in HEK293 cells - 8 hour (AID 1224884); further: nearly all actives have a fitted effect of over 35% in size; further: potency means the concentration at half of the fitted maximal effect
In short: (§2)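 Dead-cell fluorescence measured kinetically: asymmetric cyanine dye, HEK293, 600 cells/well, 5 h settle, 23 nL cpd/DMSO, 37 C, reads 0–40 h every 8 h.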

[4] = qHTS RealTime-Glo MT Cell Viability Assay in HepG2 cells - 16 hour (AID 1224885); further: nearly all actives have a fitted effect of over 50% in size; further: potency means the concentration at half of the fitted maximal effect
In short: (§3)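 Viability was tracked continuously by NanoLuc luminescence from prosubstrate reduced by living HepG2 cells, at successive time points over 40 h of compound exposure. Cells with reagent were preincubated 5 h at 37 °C before compound addition.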

[5] = qHTS RealTime-Glo MT Cell Viability Assay in HEK293 cells - 24 hour (AID 1224886); further: nearly all actives have a fitted effect of over 50% in size; further: potency means the concentration at half of the fitted maximal effect
In short: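 Viability tracked continuously by luminescence as live cells reduce a prosubstrate for NanoLuc; HEK293 cells preincubated 5 h, compound-treated at 37 C, and read at 0, 8, 16, 24, 32 and 40 h.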

[6] = qHTS RealTime-Glo MT Cell Viability Assay in HepG2 cells - 0 hour (AID 1224889); further: nearly all actives have a fitted effect of over 50% in size
In short: as §3

[7] = A CellTox Green Cytotoxicity Assay to monitor cytotoxicity in HepG2 cells - 8 hour (AID 1224890); further: nearly all actives have a fitted effect of over 45% in size; further: potency means the concentration at half of the fitted maximal effect
In short: as §1

[8] = qHTS assay to identify small molecule antagonists of the estrogen receptor alpha (ER-alpha) signaling pathway using the BG1 cell line in the presence of 0.1 nM 17-beta-estradiol - cell viability counter screen (AID 1259241); further: nearly all actives have a fitted effect of over 40% in size; further: potency means the concentration at half of the fitted maximal effect
In short: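 Measures cytotoxicity alongside the ER-alpha antagonist readout: VM7Luc4E2 cells, charcoal-stripped serum, 0.1 nM 17beta-estradiol final, 22 hr compound incubation at 37C, CellTiter-Fluor fluorescence.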

[9] = qHTS assay to identify small molecule antagonists of the androgen receptor (AR) signaling pathway using the MDA cell line in the presence of 0.5 nM R1881 - cell viability counter screen (AID 1259242); further: nearly all actives have a fitted effect of over 45% in size; further: potency means the concentration at half of the fitted maximal effect
In short: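 qHTS format. MDA-kb2 (MMTV-luc, AR/GR responsive) + cpd + 0.5 nM R1881 final, 16 hr 37C/0% CO2 → CellTiter-Fluor 30 min → fluorescence intensity.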

[10] = biological target: Estrogen receptor (Homo sapiens) (UniProt P03372); assay: qHTS assay to identify small molecule antagonists of the estrogen receptor alpha (ER-alpha) signaling pathway using the BG1 cell line in the presence of 0.1 nM 17-beta-estradiol (AID 1259244); further: nearly all actives have a fitted effect of over 50% in size; further: potency means the concentration at half of the fitted maximal effect
In short: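 Reporter is a stably transfected luciferase under four estrogen responsive elements in VM7Luc4E2 cells expressing native full-length ER-alpha; inhibition of 0.1 nM (final) 17beta-estradiol-driven signal over 22 h is read by luminescence.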

[11] = qHTS assay to identify small molecule HDAC inhibitors (AID 1259364);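 further: wild-type HCT-116 cells with endogenous class I/II HDAC activity; top concentration of the series differs between compounds; nearly all actives have a fitted effect of over 45% in size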
In short: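 Quantitative high-throughput format: overnight-seeded HCT-116 cells got compounds for 2 hr at 37C; HDAC-Glo I/II reagent added, 30 min RT, luminescence measured.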

[12] = qHTS assay to identify small molecule HDAC inhibitors - cell viability counter screen (AID 1259365)
In short: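 Following a 2hr exposure of overnight-plated wild-type HCT-116 cells to DMSO-delivered compounds, CellTiter-Glo was added and luminescence recorded after 30min at room temperature.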

[13] = qHTS assay to identify small molecule agonists of the sonic hedgehog signaling (Shh) pathway - cell viability counter screen (AID 1259366); further: nearly all actives have a fitted effect of over 50% in size; further: potency means the concentration at half of the fitted maximal effect
In short: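 After a 4hr attachment at 37C, NIH/3T3 cells bearing an integrated Gli1-driven luciferase reporter were dosed with compounds. Treatment lasted 24hr, with the final hour including CellTiter-Fluor for a fluorescence viability measurement.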

[14] = qHTS assay to identify small molecule antagonists of the sonic hedgehog signaling (Shh) pathway - cell viability counter screen (AID 1259367); further: nearly all actives have a fitted effect of over 55% in size; further: potency means the concentration at half of the fitted maximal effect
In short: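 Fluorescence read-out (CellTiter-Fluor, 1 hr at 37C) taken after 23 hr compound treatment of 3T3 Gli1-Luc cells stimulated with conditioned medium. Cells were seeded at 2,000 per well and pre-incubated 4 hr.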

[15] = qHTS assay to identify small molecule agonists of the sonic hedgehog signaling (Shh) pathway (AID 1259368; calls by dose curve;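 further: NIH/3T3-derived 3T3Gli1-Luc cells carrying a stable Gli1-driven firefly luciferase reporter; series mostly up to about 92 µM; nearly all actives have a fitted effect of over 15% in size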)
In short: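 Quantitative high-throughput format using a Gli1-driven firefly luciferase reporter line derived from NIH/3T3 cells. After a 24 hr compound treatment at 37 C and 5% CO2, luminescence reported Gli1 response element activity.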

[16] = qHTS assay to identify small molecule antagonists of the sonic hedgehog signaling (Shh) pathway (AID 1259369; calls by dose curve; further: nearly all actives have a fitted effect of over 45% in size; further: potency means the concentration at half of the fitted maximal effect)
In short: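 Stable Gli1-Luc reporter NIH/3T3 clone; quantitative HTS in stimulated mode with conditioned medium. Luminescence measured after 24hr compound treatment at 37 C.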

[17] = A CellTox Green Cytotoxicity Assay to monitor cytotoxicity in HEK293 cells - 16 hour (AID 1224888); further: nearly all actives have a fitted effect of over 35% in size; further: potency means the concentration at half of the fitted maximal effect
In short: as §2

[18] = qHTS RealTime-Glo MT Cell Viability Assay in HEK293 cells - 8 hour (AID 1224887)
In short: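 600 HEK293 cells per well, dispensed already mixed with RealTime-Glo MT reagents. Compound dosing came 5 h later. The same wells were read for luminescence at 0, 8, 16, 24, 32 and 40 h of exposure at 37 C.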

[19] = biological target: Androgen receptor (Homo sapiens) (UniProt P10275); assay: qHTS assay to identify small molecule antagonists of the androgen receptor (AR) signaling pathway using the MDA cell line in the presence of 0.5 nM R1881 (AID 1259243)
In short: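 Antagonist mode quantitative HTS in MDA-kb2 MMTV-luciferase cells, agonist R1881 at 0.5 nM final, 16 hr exposure at 37C and 0% CO2, luminescent detection.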

Chain of Estrogen receptor (Homo sapiens) (P03372 whole entry, looked up): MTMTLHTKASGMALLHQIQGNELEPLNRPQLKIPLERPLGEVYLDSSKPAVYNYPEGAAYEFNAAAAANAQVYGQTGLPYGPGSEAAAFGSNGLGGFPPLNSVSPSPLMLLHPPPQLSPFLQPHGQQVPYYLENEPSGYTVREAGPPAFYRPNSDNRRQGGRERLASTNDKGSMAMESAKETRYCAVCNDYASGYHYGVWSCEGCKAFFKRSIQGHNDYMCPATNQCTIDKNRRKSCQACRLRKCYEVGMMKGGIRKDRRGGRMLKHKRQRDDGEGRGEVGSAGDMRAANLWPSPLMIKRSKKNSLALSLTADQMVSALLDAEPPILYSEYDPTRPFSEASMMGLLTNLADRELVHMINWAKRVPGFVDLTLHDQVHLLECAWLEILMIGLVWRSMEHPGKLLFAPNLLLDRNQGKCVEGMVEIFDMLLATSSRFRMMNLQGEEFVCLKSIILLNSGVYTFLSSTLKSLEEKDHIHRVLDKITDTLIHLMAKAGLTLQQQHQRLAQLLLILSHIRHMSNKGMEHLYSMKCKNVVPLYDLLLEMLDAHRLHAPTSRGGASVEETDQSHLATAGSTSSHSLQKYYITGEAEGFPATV
Chain of Androgen receptor (Homo sapiens) (P10275 whole entry, looked up): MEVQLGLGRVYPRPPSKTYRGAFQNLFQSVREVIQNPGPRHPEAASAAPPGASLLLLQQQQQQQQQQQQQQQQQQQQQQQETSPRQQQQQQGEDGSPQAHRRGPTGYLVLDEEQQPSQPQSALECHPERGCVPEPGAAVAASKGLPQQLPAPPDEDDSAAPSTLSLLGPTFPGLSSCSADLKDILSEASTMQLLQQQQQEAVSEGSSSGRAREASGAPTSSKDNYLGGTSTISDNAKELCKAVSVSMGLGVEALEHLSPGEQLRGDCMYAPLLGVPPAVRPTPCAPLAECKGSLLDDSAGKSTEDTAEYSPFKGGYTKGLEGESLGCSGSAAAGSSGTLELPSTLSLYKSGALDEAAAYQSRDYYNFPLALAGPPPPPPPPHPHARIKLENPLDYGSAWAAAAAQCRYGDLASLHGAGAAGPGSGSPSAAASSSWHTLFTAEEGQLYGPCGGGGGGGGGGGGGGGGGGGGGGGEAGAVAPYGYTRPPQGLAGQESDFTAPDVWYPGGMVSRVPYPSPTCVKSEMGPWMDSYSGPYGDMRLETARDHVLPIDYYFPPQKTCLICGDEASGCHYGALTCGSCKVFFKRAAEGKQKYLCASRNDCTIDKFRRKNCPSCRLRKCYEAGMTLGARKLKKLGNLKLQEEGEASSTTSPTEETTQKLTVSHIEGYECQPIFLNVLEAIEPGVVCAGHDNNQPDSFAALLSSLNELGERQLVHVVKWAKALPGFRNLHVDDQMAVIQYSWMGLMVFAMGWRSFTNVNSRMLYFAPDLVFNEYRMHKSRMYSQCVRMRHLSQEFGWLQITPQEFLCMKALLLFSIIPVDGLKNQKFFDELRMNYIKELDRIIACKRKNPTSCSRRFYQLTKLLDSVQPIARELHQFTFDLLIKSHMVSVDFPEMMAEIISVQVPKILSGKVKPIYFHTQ

SMILES: CCCCCCCCCCCCCl
- Potency [1]: inactive and 19.5 µM (active)
- Potency [2]: inactive and 12.3 µM (active)
- Potency [3]: inactive and 19.5 µM (active)
- Potency [4]: inactive
- Potency [5]: inactive
- Potency [6]: inactive
- Potency [7]: inactive and 12.3 µM (active)
- Potency [8]: inactive
- Potency [9]: inactive
- Potency [10]: inactive
- Potency [11]: inactive
- Potency [12]: inactive
- Potency [13]: inactive
- Potency [14]: inactive
- Potency [15]: inactive
- Potency [16]: inactive

SMILES: CCOC(=O)c1ccccc1N
- Potency [1]: inactive and 43.6 µM (active)
- Potency [2]: inactive and 54.9 µM (active)
- Potency [3]: inactive and 43.6 µM (active)
- Potency [4]: inactive
- Potency [5]: inactive
- Potency [17]: inactive
- Potency [6]: inactive
- Potency [7]: inactive and 49 µM (active)
- Potency [8]: inactive
- Potency [9]: inactive
- Potency [10]: inactive
- Potency [11]: inactive
- Potency [12]: inactive
- Potency [13]: inactive
- Potency [14]: inactive
- Potency [15]: inactive
- Potency [16]: inactive

SMILES: CN(C)c1nc(=O)n(C2CCCCC2)c(=O)n1C
- Potency [1]: inactive
- Potency [2]: inactive
- Potency [3]: inactive
- Potency [4]: inactive
- Potency [5]: inactive
- Potency [17]: inactive
- Potency [6]: inactive
- Potency [7]: inactive
- Potency [8]: inactive
- Potency [9]: inactive
- Potency [10]: inactive
- Potency [11]: inactive
- Potency [12]: inactive
- Potency [13]: inactive
- Potency [14]: inactive
- Potency [15]: inactive
- Potency [16]: inactive

SMILES: Cn1c(-c2ccccc2)cc(-c2ccccc2)[n+]1C
- Potency [1]: inactive
- Potency [2]: inactive
- Potency [3]: inactive
- Potency [4]: inactive
- Potency [18]: inactive
- Potency [17]: inactive
- Potency [6]: inactive
- Potency [7]: inactive
- Potency [8]: inactive
- Potency [10]: 5.44 µM (active) and 24.3 µM (active)
- Potency [11]: inactive
- Potency [12]: inactive
- Potency [13]: inactive
- Potency [14]: inactive
- Potency [15]: inactive
- Potency [16]: 306 nM (active) and inactive

SMILES: CCNc1nc(Cl)nc(NC(C)(C)C#N)n1
- Potency [1]: inactive
- Potency [2]: inactive
- Potency [3]: inactive
- Potency [4]: inactive
- Potency [5]: inactive
- Potency [17]: inactive
- Potency [6]: inactive
- Potency [7]: inactive
- Potency [8]: inactive
- Potency [9]: inactive
- Potency [11]: inactive
- Potency [12]: inactive
- Potency [13]: inactive
- Potency [14]: inactive
- Potency [15]: inactive
- Potency [16]: 685 nM (active)

SMILES: CCC[CH2][Sn]([Cl])([Cl])[CH2]CCC
- Potency [1]: inactive
- Potency [2]: 351 nM (active) and 490 nM (active)
- Potency [3]: inactive and 49 µM (active)
- Potency [4]: 701 nM (active) and 616 nM (active)
- Potency [5]: 111 nM (active) and 138 nM (active)
- Potency [17]: 786 nM (active) and 24.5 µM (active)
- Potency [6]: inactive
- Potency [7]: 14 µM (active) and 13.8 µM (active)
- Potency [8]: 1.74 µM (active) and 2.43 µM (active)
- Potency [9]: 874 nM (active) and 611 nM (active)
- Potency [10]: 1.23 µM (active) and inactive
- Potency [11]: inactive
- Potency [13]: 276 nM (active) and 433 nM (active)
- Potency [14]: 552 nM (active) and 770 nM (active)
- Potency [15]: inactive
- Potency [16]: 196 nM (active) and 243 nM (active)

SMILES: [Cl-].[Cl-].[Cl-].[Fe+3]
- Potency [1]: inactive
- Potency [2]: inactive
- Potency [3]: inactive
- Potency [4]: inactive
- Potency [5]: inactive
- Potency [17]: inactive
- Potency [6]: inactive
- Potency [7]: inactive
- Potency [8]: inactive
- Potency [9]: inactive
- Potency [11]: inactive
- Potency [12]: inactive
- Potency [13]: inactive
- Potency [14]: inactive
- Potency [15]: inactive

SMILES: COP(=S)(OC)SCn1nnc2ccccc2c1=O
- Potency [1]: inactive
- Potency [2]: inactive
- Potency [3]: inactive
- Potency [4]: inactive
- Potency [17]: inactive
- Potency [6]: inactive
- Potency [7]: inactive
- Potency [8]: inactive
- Potency [9]: inactive
- Potency [19]: 23.9 µM (active) and 17.2 µM (active)
- Potency [11]: inactive
- Potency [12]: inactive
- Potency [13]: inactive
- Potency [15]: inactive
- Potency [16]: 30 µM (active) and inactive

SMILES: CCOP(=O)(O)OCC (tested in a mixture with another compound)
- Potency [1]: inactive
- Potency [2]: inactive and 38.6 µM (active)
- Potency [3]: inactive and 54.5 µM (active)
- Potency [4]: inactive and 48.6 µM (active)
- Potency [5]: inactive and 8.64 µM (active)
- Potency [6]: inactive
- Potency [7]: inactive and 54.5 µM (active)
- Potency [8]: inactive
- Potency [9]: inactive and 54 µM (active)
- Potency [11]: inactive
- Potency [12]: inactive
- Potency [13]: inactive and 48.2 µM (active)
- Potency [14]: inactive and 42.9 µM (active)
- Potency [15]: inactive
- Potency [16]: 48.2 nM (active)

SMILES: N#Cc1cccnc1
- Potency [1]: inactive
- Potency [2]: inactive
- Potency [3]: inactive
- Potency [4]: inactive
- Potency [5]: inactive
- Potency [17]: inactive
- Potency [6]: inactive
- Potency [7]: inactive
- Potency [8]: inactive
- Potency [9]: inactive
- Potency [10]: inactive
- Potency [11]: inactive
- Potency [12]: inactive
- Potency [13]: inactive
- Potency [14]: inactive
- Potency [15]: inactive
- Potency [16]: inactive

SMILES: OCCOCCO
- Potency [1]: inactive
- Potency [2]: inactive
- Potency [3]: inactive
- Potency [4]: inactive
- Potency [5]: inactive
- Potency [17]: inactive
- Potency [6]: inactive
- Potency [7]: inactive
- Potency [8]: inactive
- Potency [9]: inactive
- Potency [10]: inactive
- Potency [11]: inactive
- Potency [12]: inactive
- Potency [13]: 56.1 µM (active) and inactive
- Potency [14]: 14.1 µM (active) and inactive
- Potency [15]: inactive
- Potency [16]: 4.46 µM (active) and inactive

SMILES: CN(C)c1ccccc1
- Potency [1]: inactive
- Potency [2]: inactive
- Potency [3]: inactive
- Potency [4]: inactive
- Potency [5]: inactive
- Potency [17]: inactive
- Potency [6]: inactive
- Potency [7]: inactive
- Potency [8]: inactive
- Potency [9]: inactive
- Potency [11]: inactive
- Potency [12]: inactive
- Potency [13]: inactive
- Potency [14]: inactive
- Potency [15]: inactive
- Potency [16]: inactive

SMILES: CC(C)(C#N)N=NC(C)(C)C#N
- Potency [1]: inactive
- Potency [2]: inactive
- Potency [3]: inactive
- Potency [4]: inactive
- Potency [5]: inactive
- Potency [17]: inactive
- Potency [6]: inactive
- Potency [7]: inactive
- Potency [8]: inactive
- Potency [9]: inactive
- Potency [10]: inactive
- Potency [11]: inactive
- Potency [12]: inactive
- Potency [13]: inactive
- Potency [14]: inactive
- Potency [15]: inactive
- Potency [16]: inactive
